Bioassay records: PubChem, National Center for Advancing Translational Sciences (NCATS)
Only some compounds are listed: those with a hit (about 8.2% of all), similar ones and a draw of the others.
MCF10A rerep: inducers of DNA re-replication in MCF 10A breast cells | 350,000 compounds, 2.9% hits | Potency, µM (series often up to 46.1 µM), without a hit: at the top dose activity, positive = re-replication, actives largely listed as activators | AID 624296 | MCF 10A DNA re-replication, Hoechst nuclear intensity, 48 h; also: % of control where 0% means no effect; nearly all actives have a fitted effect of over 50% in size
KB-V1 cytotox: kills drug-selected multidrug resistant KB-V1 cells; KB-V1 MDR cells viability, CellTiter-Glo, 72 h; Potency, µM (doses to about 46.1 µM), hits mostly cytotoxic; 400,000 compounds, 3.4% hits; also: % is scaled to controls: 0 for no effect and ±100 for the full control effect; nearly all actives have a fitted effect of over 60% in size
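Cytotoxicity toward P-gp-expressing KB-V1 cells was determined as loss of CellTiter-Glo luminescence after 72 h at 37 degrees C. Compounds were tested in quantitative HTS format across a concentration range, with curves fitted to normalized data.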
KB-3-1 tox: KB-3-1 parental cell cytotoxicity. 400,000 compounds, 1.4% hits. Potency, µM (series often up to 46.1 µM), hits mostly cytotoxic. AID 1347075. KB-3-1 viability, CellTiter-Glo ATP luminescence, 72 h; also: % is scaled to controls: 0 for no effect and ±100 for the full control effect; nearly all actives have a fitted effect of over 60% in size
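KB-3-1 cells, DMEM (no phenol red) + 10% FBS; compound by pin transfer, 72 h, 37 °C. Readout: CellTiter-Glo luminescence after 10 min. Data normalized, curve-fitted.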
SW480 rereplic: induces DNA re-replication in SW480 colon adenocarcinoma cells; SW480 DNA re-replication, Hoechst DNA content imaging, 48 h; Potency, µM (highest dose often 46.1 µM), without a hit: at the highest dose re-replication activation, actives largely listed as activators; 340,000 compounds, 1.8% hits; AID 624297; also: % of control where 0% means no effect; nearly all actives have a fitted effect of over 55% in size
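Image-based read-out: total Hoechst fluorescence of nuclei (405 nm excitation, 500-530 nm emission), with hits raising the fraction of high-intensity nuclei. SW480 colon cells incubated 48 hr with compounds at 37 C.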
ELG1 DNA repair: blocks ELG1-dependent DNA repair in HEK293T cells; 330,000 compounds, 2.3% hits; Potency, µM (series often up to 46.1 µM), for inactives: top-dose activity change, negative = inhibition, hits mostly inhibitors; HEK293T ELG1-luciferase reporter, luminescence, 16 h; DNA damage induced by 5-fluorouridine; also: % is scaled to controls: 0 for no effect and ±100 for the full control effect; nearly all actives have a fitted effect of over 55% in size
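5-Fluorouridine DNA damage + compound/DMSO, 2,000 cells/well, 16 h, 37 °C/5% CO2. ONE-Glo, 30 min RT, luminescence. Readout = decrease in reporter signal.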
* = called active by the depositor; i = inactive; u = inconclusive; x = no result given; ! = repeats disagree. Calls follow the shape of the dose curve; as a rule, active = well fitted curve in the direction sought with a large enough effect; inconclusive = small, poorly fitted or top-dose-only effect, or another doubt; inactive = no such curve, though single readings can be large; an effect the other way counts as inactive or inconclusive. Potency is read from the fitted curve at half-maximal effect.

SMILES	MCF10A rerep	KB-V1 cytotox	KB-3-1 tox	SW480 rereplic	ELG1 DNA repair
COC(=O)[C@H](CC(C)C)NC(=O)Cn1cnc(C(=O)Nc2ccc(C)c(C)c2)n1	-2.4%	i	i	0.0%	u
CC1(C)CC(=O)c2sc(NC(=O)CCS(=O)(=O)c3ccccc3)nc2C1	23.1µM*	i	20.6µM*	-1.7%	u
O=C(CS(=O)(=O)c1ccccc1)Nc1nccs1	2.0%	i	i	-2.5%	19.5%
CC(C)c1ccc(NC(=O)c2cccn2-c2nnc(N3CCCCC3)s2)cc1	x	i	i	x	x
Cc1ccc(CNC(=O)c2nn(C)c(C)c2[N+](=O)[O-])cc1	-71.7%	i	i	0.517µM*	-22.4%
COc1ccc(CNC(=O)C2CCN(S(=O)(=O)Cc3ccccc3)CC2)cc1	x	i	i	x	x
COc1ccc(NCc2ccccc2[N+](=O)[O-])cc1OC	u	20.6µM*	i	19.0%	-17.1%
CCOc1ccc(N2Cc3ccccc3C2)cc1	5.7%	u	i	3.6%	u
Cc1ccc2cccc(Oc3ccc([N+](=O)[O-])cc3[N+](=O)[O-])c2n1	5.8%	u	i	-1.9%	6.1%
O=C(CSc1ccc2ccccc2n1)NC1CC1	4.3%	i	u	-6.2%	u
Cc1cccc(C)c1NC(=O)CN1CCN(c2ccc(C(F)(F)F)cn2)CC1	x	i	i	x	x
Cc1nn(CCCC(=O)Nc2cc(Oc3ccc(F)cc3)cc([N+](=O)[O-])c2)c(C)c1[N+](=O)[O-]	0.2%	5.8µM*	i	1.3%	u
COc1cccc(NC(=O)N2CCCC(C(=O)Nc3ccccc3OC)C2)c1 (centres undefined)	-0.8%	20.6µM*	i	4.1%	-7.2%
COc1cc(C(=O)NS(=O)(=O)c2ccccc2C)ccc1Cc1cn(C)c2ccc(NC(=O)OC3CCCC3)cc12	21.1µM*	x	x	0.8%	x
Cc1ccc(SCCN2CCC(NC(=O)OCc3ccccc3)CCC2=O)cc1 (centres undefined)	u	u	i	-0.1%	u
CCOC(=O)c1cc(C(=O)NN)c(C)nc1C	6.7%	i	i	u	-4.3%
CCN(CC(=O)Nc1c(F)cccc1F)C(=O)CCCSc1nc2ccccc2[nH]1	x	i	i	x	x
COc1ccc(C2=CC(c3c(C)nn(-c4ccccc4)c3Cl)n3nnnc3N2)cc1OC (centres undefined)	u	20.6µM*	16.4µM*	u	u
O=C(NCCCCCCNC(=O)c1ccc(Br)s1)c1ccc(Br)s1	18.7%	3.26µM*	u	-2.9%	13.8%
CC1CCN(CC(=O)N2c3ccccc3CC2C)CC1 (centres undefined)	-0.7%	i	i	-2.4%	0.0%
O=C1/C(=C\c2cc([N+](=O)[O-])ccc2O)SC(=S)N1Cc1ccc(Cl)cc1	u	23.1µM*	u	-8.3%	18.3µM*
O=C(Cc1csc(Nc2nc(=S)[nH]c3ccccc23)n1)N1CCN(c2cccc(Cl)c2)CC1	u	18.4µM*	23.1µM*	13.1%	u
COc1cc(CNC(=O)c2cc(-c3cc(F)ccc3OC(C)C)n[nH]2)cc(OC)c1	x	i	i	x	x
COc1ccc(NC(=O)c2nc(C)c(C3(C)CC(c4cccnc4)=NO3)s2)cc1 (centres undefined)	u	u	4.61µM*	7.31µM*	u
O=C(NCCN1CCN(C(=O)c2c(F)cccc2F)CC1)C(=O)Nc1ccc(Cl)cc1	12.4%	i	i	-8.5%	7.3µM*
SMILES	MCF10A rerep	KB-V1 cytotox	KB-3-1 tox	SW480 rereplic	ELG1 DNA repair
COc1ccc(NC(=O)c2ccc(S(=O)(=O)N(C)c3ccccc3)cc2)cn1	-0.4%	i	u	-1.9%	10.3µM*
Nc1ccc(-c2nc3ccc(-c4nc5ccccc5o4)cc3[nH]2)cc1	3.98µM*	i	i	4.47µM*	-5.5%
Clc1ccc(Nc2c3c(nc4ncnn24)CCC3)cc1	-2.5%	7.31µM*	i	-25.7%	u
O=C1/C(=N\S(=O)(=O)c2cccs2)C([n+]2cccc(Cc3ccccc3)c2)=C([O-])c2ccccc21	0.5%	i	u	8.2µM*	2.31µM*
O=C(NC1CC1)c1cccc(Nc2ccc(-c3ccc4c(c3)OCCO4)nn2)c1	2.0%	16.4µM*	u	-10.2%	u
Cc1ccc(NC(=S)N/N=C/c2c(C)nn(-c3ccccc3)c2N2CCCC2)cc1	u	i	i	14.4%	24.8%
CCOC(=O)[C@]12CCC=C1N(Cc1cccc3ccccc13)C(=O)[C@H](CC(=O)NCc1ccc(OC)c(OC)c1)C2	x	u	6.51µM*	x	x
